# Unmarked numbers belong to inactive results. Active and inactive are the calls of the source. Rule as the data show it: active = fold change permeability below about 0.7 or above about 1.3; inactive = in between.
# Test: modulators of brain endothelial barrier permeability, primary screen, cell-based, FITC-avidin fluorescence, HTS (AID 1963498); also: test concentration not given here
# Conditions: actives lie on both sides
row,SMILES,fold change permeability
1,C[C@@H]1[C@@H]2Cc3ccc(O)cc3[C@@]1(C)CCN2CC1CC1,1.3 (active)
2,COc1ccc(Cc2nccc3cc(OC)c(OC)cc23)cc1OC,1.2
3,O=C(O)[C@@H]1CCN1,1
4,COc1ccccc1N1CCNCC1,0.9
5,CC(N)C(=O)OC(C)(C)Cc1ccc(Cl)cc1 (configuration not stated),1.1
6,COc1cc2c(c(OC)c1OC)-c1ccc(SC)c(=O)cc1[C@@H](NC(C)=O)CC2,1.7 (active)
7,CCCN1CCC[C@@H](c2cccc(O)c2)C1,1
8,CCCN(CCC)C1Cc2cc(OC)c(OC)cc2C1,0.8
9,CCCN(CCC)C1CCc2ccc(O)cc2C1 (configuration not stated),1.1
10,CC(N)Cc1c[nH]c2ccc(OCc3cccs3)cc12 (configuration not stated),1.3 (active)
11,CC(NC(C)(C)C)C(=O)c1cccc(Cl)c1 (configuration not stated),1
12,N#Cc1ccc(N2CCN(C(=O)COc3ccc4[nH]cc(CCN)c4c3)CC2)cc1,1
13,NC(=O)CI,1.2
14,O=C(O)c1nn(Cc2ccc(Cl)cc2Cl)c2ccccc12,1.9 (active)
15,CC(N)Cc1c[nH]c2ccc(O)cc12 (configuration not stated),0.8
16,NCCc1c[nH]c2ccccc12,1.4 (active)
17,CN1CC[C@@]2(C)c3cc(O)ccc3N(C)C12 (some centres not stated),1.3 (active)
18,CC(C)=CCOc1c2occc2cc2ccc(=O)oc12,1.5 (active)
19,CCCN1CCC[C@@H]2Cc3[nH]ncc3C[C@H]21,0.9
20,O=C1CCCN1CC#CCN1CCCC1,0.8
21,Cn1cnc(CCN)c1,0.9
22,c1ccc(C[N+]23CN4CN(CN(C4)C2)C3)cc1,0.7 (active)

# From PubChem BioAssay
